# Assay results from PMC5540273 (PLoS ONE, 2017).
# System: CDKL2
# 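Note: kd values determined as follow-up on hits from a single-replicate KINOMEscan panel screen.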
row,Compound,Kd [nM]
1,O=C(Nc1n[nH]c2cc(-c3cccc(F)c3F)ccc12)C1CC1 [SB-733894],300
2,O=C(Nc1n[nH]c2nc(-c3nccs3)c(Br)cc12)C1CCCC1 [SB-742609],500
3,O=C(Nc1n[nH]c2nc(-c3nccs3)c(Br)cc12)C1CC1 [SB-742251],480

# System: CIT
row,Compound,Kd [nM]
1,Cc1cccc(-c2nc(Nc3ccncc3)c3ccccc3n2)n1 [GW855857],440
2,Cc1ccc(NC(=O)Nc2cccc(Cl)c2)cc1-c1ccc(C(=O)Nc2ccncc2)cc1 [GSK1398468],150
3,O=C(Nc1ccccc1)Nc1cccc(Oc2ccc3nccn3n2)c1,1.1

# System: CLK3
row,Compound,Kd [nM]
1,COc1cc2nccc(Nc3ccc(NC(=O)c4ccc(C)cc4)c(O)c3)c2cc1OC.Cl [GW440132],> 10000
2,COc1ccc(Nc2nccc(NCCNC(=O)Nc3ccccc3F)n2)cc1 [GSK1379901],> 10000
3,Cn1cncc1-c1ccc2ncnc(Nc3ccc(OCc4ccccc4)cc3)c2c1 [GW320571],> 10000

# System: CSF1R
row,Compound,Kd [nM]
1,CC(=O)Nc1nc2cnc(Nc3cc(NC(=O)c4cccc(CCC#N)c4)ccc3C)nc2s1,> 10000
2,Cn1ccc2ncnc(Oc3ccc(NC(=O)Nc4ccccc4)cc3)c21,82
3,O=C(Nc1ccccc1)Nc1cccc(Oc2ccc3nccn3n2)c1,27

# System: CSNK1E
row,Compound,Kd [nM]
1,CN(C)CCN(C)C(=O)c1cc(-c2ccncc2)c(-c2ccc(Cl)c(O)c2)o1.Cl.Cl [SB-710397],410
2,COc1ccc(Nc2nccc(NCCNC(=O)Nc3ccccc3F)n2)cc1 [GSK1379901],> 10000
3,CC(C)(C)c1ccc(C(=O)Nc2cn3cc(-c4cccnc4)ccc3n2)cc1,110
4,Cn1cncc1-c1ccc2ncnc(Nc3ccc(OCc4ccccc4)cc3)c2c1 [GW320571],> 10000
